From PubChem BioAssay (Tox21)
Where “and” joins values, the source holds several entries; their conditions need not be identical. Equal entries are not always repeated. Records with an inconclusive call do not appear. Where a structure was tested more than once in an assay, its records may differ in their call. Calls of active or inactive are those of the source. Unless noted, calls follow the shape of the dose curve; as a rule, active = well fitted curve in the direction sought with a large enough effect in the repeat runs; inconclusive = weak or mixed curves; inactive = flat fitted curve, though single readings scatter.

Experiments:
[1] = qHTS assay to test for compound auto fluorescence at 535 nm (green) in HEK293 cells (AID 720680)
[2] = qHTS assay to test for compound auto fluorescence at 460 nm (blue) in HEK293 cell free culture (AID 720681)
Procedure, shortened: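 Blue fluorescence (Ex 405/Em 460 nm, triamterene-equivalent) was read immediately after pin transfer of compound or DMSO into medium (DMEM, 10% FBS) without cells.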

[3] = qHTS assay to test for compound auto fluorescence at 535 nm (green) in HEK293 cell free culture (AID 720682)
Procedure, shortened: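 No cells present: wells hold DMEM supplemented with 10% FBS, into which compound or vehicle is pinned. Green emission is then recorded (485 nm excitation, 535 nm emission) and scaled to fluorescein.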

[4] = qHTS assay to test for compound auto fluorescence at 590 nm (red) in HEK293 cell free culture (AID 720683)
Procedure, shortened: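 Red-channel autofluorescence of compounds in culture medium (DMEM, 10% FBS), no cells, measured at 540/590 nm. Rose Bengal sodium is the reference fluorophore for equivalence.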

[5] = qHTS assay to test for compound auto fluorescence at 460 nm (blue) in HepG2 cell free culture (AID 720685)
Procedure, shortened: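 Cell-free plates of MEM plus 10% FBS received 23 nL compound or DMSO vehicle; blue-channel (405/460 nm) intensity scored against triamterene as reference fluorophore.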

[6] = qHTS assay to test for compound auto fluorescence at 535 nm (green) in HepG2 cell free culture (AID 720686)
[7] = qHTS assay to test for compound auto fluorescence at 460 nm (blue) in HepG2 cells (AID 720687)
Procedure, shortened: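 Blue-channel autofluorescence (Ex/Em 405/460 nm, triamterene-equivalent) was measured after 1 hr compound exposure at 37 C, 5% CO2. Cells were HepG2, plated overnight at 37 C in MEM plus 10% FBS.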

[8] = target: Glucocorticoid receptor (Homo sapiens) (UniProt P04150); test: qHTS assay to identify small molecule agonists of the glucocorticoid receptor (GR) signaling pathway (AID 720691; active = well fitted activation curve with a large enough effect in the signal ratio in the repeat runs, not every such curve was filed as active; the % refers to the signal ratio)
Procedure, shortened: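 HeLa GR-bla reporter line; cells pre-incubated 4 h, compound in DMSO 18 h at 37 C; LiveBLAzer B/G FRET substrate 2 h RT; fluorescence intensity read-out.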

[9] = target: Glucocorticoid receptor (Homo sapiens) (UniProt P04150); test: qHTS assay to identify small molecule antagonists of the glucocorticoid receptor (GR) signaling pathway (AID 720692; active = well fitted inhibition curve with a large enough effect in the signal ratio in the repeat runs, not every such curve was filed as active; the % refers to the signal ratio; also: potency is read from the fitted curve at half-maximal effect)
Procedure, shortened: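 Read-out: beta-lactamase FRET substrate fluorescence, 2 h at room temperature, in HeLa cells stably carrying a GRE-driven bla reporter. Compounds were co-incubated with 5 nM dexamethasone agonist (final) for 18 h at 37 C.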

[10] = qHTS assay to test for compound auto fluorescence at 590 nm (red) in HepG2 cell free culture (AID 720684)
Procedure, shortened: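 No cells present: MEM + 10% FBS only. Compound pinned in, red label read (540/590 nm). Activity = fluorescence equivalent to Rose Bengal sodium.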

Measured: Potency

Chain of Glucocorticoid receptor (Homo sapiens) (P04150 whole entry, looked up): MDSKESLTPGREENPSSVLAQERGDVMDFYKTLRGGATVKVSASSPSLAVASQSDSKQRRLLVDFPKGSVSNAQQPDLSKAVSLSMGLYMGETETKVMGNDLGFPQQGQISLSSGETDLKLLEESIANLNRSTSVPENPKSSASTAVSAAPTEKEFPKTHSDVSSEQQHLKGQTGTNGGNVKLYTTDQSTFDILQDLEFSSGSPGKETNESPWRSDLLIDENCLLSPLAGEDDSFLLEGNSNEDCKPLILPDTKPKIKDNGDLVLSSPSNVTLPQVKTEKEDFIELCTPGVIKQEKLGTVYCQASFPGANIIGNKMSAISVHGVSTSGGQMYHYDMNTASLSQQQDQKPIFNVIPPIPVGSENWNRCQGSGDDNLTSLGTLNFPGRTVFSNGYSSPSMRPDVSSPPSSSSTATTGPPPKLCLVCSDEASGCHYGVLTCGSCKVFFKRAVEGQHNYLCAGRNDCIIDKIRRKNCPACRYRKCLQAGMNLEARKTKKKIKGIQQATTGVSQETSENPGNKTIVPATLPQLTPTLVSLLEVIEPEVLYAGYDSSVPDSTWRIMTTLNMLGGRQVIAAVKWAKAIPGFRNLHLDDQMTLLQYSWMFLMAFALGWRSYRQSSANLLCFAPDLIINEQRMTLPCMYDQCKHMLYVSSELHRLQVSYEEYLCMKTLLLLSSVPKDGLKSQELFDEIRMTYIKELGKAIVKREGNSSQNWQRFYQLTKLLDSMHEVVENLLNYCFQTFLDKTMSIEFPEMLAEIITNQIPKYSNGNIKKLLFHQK

CCCCCCC(O)CCCCCCCCCCC(=O)O (centres undefined)
not listed: [9] | [10]
inactive: all other assays above

OCC(CO)N[C@H]1C[C@](O)(CO)[C@@H](O)[C@H](O)[C@H]1O
not listed: [10]
inactive: all other assays above

CC(C)(C)c1ccc(O)c(C(C)(C)C)c1
not listed: [8] | [9] | [10]
inactive: all other assays above

CCCCCC(=O)O[C@]1(C(C)=O)CC[C@H]2[C@@H]3CCC4=CC(=O)CC[C@]4(C)[C@H]3CC[C@@]21C
active: [9] 268 nM and 194 nM
inactive: all other assays above

CCn1c2ccccc2c2cc(N)ccc21
not listed: [2] | [8] | [9]
inactive: all other assays above

CC(=O)OCCOCCOCCOC(C)=O
not listed: [8] | [9] | [10]
inactive: all other assays above

Cc1cc(C2(c3cc(C)c(O)cc3C)OS(=O)(=O)c3ccccc32)c(C)cc1O
not listed: [9] | [10]
inactive: all other assays above

CC1COC(=O)O1 (centres undefined)
inactive: all assays above

COc1ccc(CCN(C)CCCC(C#N)(c2ccc(OC)c(OC)c2)C(C)C)cc1OC (centres undefined)
not listed: [2] | [8] | [9]
inactive: all other assays above

CCCCOCCOC(=O)c1ccccc1C(=O)OCCOCCCC
not listed: [8] | [9] | [10]
inactive: all other assays above

COC(=O)/C=C/c1ccccc1
not listed: [10]
inactive: all other assays above

Cc1c(O)cccc1C(=O)N[C@@H](CSc1ccccc1)[C@H](O)CN1C[C@H]2CCCC[C@H]2C[C@H]1C(=O)NC(C)(C)C
not listed: [8] | [9] | [10]
inactive: all other assays above

CCN(CC)CCOc1ccc(/C(=C(\Cl)c2ccccc2)c2ccccc2)cc1
not listed: [8] | [9] | [10]
inactive: all other assays above

Nc1nc(=S)c2[nH]cnc2[nH]1
active: [9] 23.9 µM and 30.1 µM and 43.6 µM
not listed: [8]
inactive: all other assays above

C[N+]1([O-])CCOCC1
not listed: [9] | [10]
inactive: all other assays above

CC1COc2c(N3CCN(C)CC3)c(F)cc3c(=O)c(C(=O)O)cn1c23 (centres undefined)
not listed: [8] | [9] | [10]
inactive: all other assays above

Clc1ccc2c(c1)C(N1CCNCC1)=Nc1ccccc1O2
19 µM (active) and inactive: [9]
not listed: [10]
inactive: all other assays above

O=C(O[C@@H]1Cc2c(O)cc(O)cc2O[C@@H]1c1cc(O)c(O)c(O)c1)c1cc(O)c(O)c(O)c1
not listed: [10]
inactive: all other assays above

CC(=O)CC(C)=O
not listed: [8] | [9] | [10]
inactive: all other assays above

C=C(C)C1CC=C(C)C(OC(C)=O)C1 (centres undefined)
not listed: [10]
inactive: all other assays above

COC(c1ccccc1)(c1ccccc1)[C@H](Oc1nc(C)cc(C)n1)C(=O)O
not listed: [9] | [10]
inactive: all other assays above
